# This excerpt belongs to a sample that is enriched for the strongest signals.
# Key:
# Assay in all cases: glycan array binding signal (z-score within array); higher = stronger binding
# Conditions in all cases: glycan notation: IUPAC condensed, linker removed
# Fuc(a1-2)Gal = target: Fuc(a1-2)Gal
# Summary of the method: (§1)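 The binding signal is a Z-score computed within each array. Data were drawn from 3228 arrays in the Consortium for Functional Glycomics database, restricted to those with a known protein sequence. Scores were averaged over arrays of the same protein sequence at different concentrations or buffers, and over linkers, and negative values can be taken as non-binding.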
# [1] = target: Fuc(a1-2)Gal(b1-3)GalNAc(a1-3)[Fuc(a1-2)]Gal(b1-4)GlcNAc
# Summary of the method: as §1
# [2] = target: Fuc(a1-2)Gal(b1-4)GlcNAc6S
# Summary of the method: as §1
# [3] = target: Fuc(a1-2)Gal3S(b1-4)GlcNAc
# Summary of the method: as §1
# Fuc(a1-2)Gal6S(b1-4)Glc = target: Fuc(a1-2)Gal6S(b1-4)Glc
# Summary of the method: as §1
# [4] = target: Fuc(a1-2)[Gal(a1-3)]Gal(b1-3)GlcNAc(b1-2)Man(a1-3)[Fuc(a1-2)[Gal(a1-3)]Gal(b1-3)GlcNAc(b1-2)Man(a1-6)]Man(b1-4)GlcNAc(b1-4)[Fuc(a1-6)]GlcNAc
# Summary of the method: as §1
# [5] = target: Fuc(a1-2)[GalNAc(a1-3)]Gal
# Summary of the method: as §1
# [6] = target: Fuc(a1-2)[GalNAc(a1-3)]Gal(b1-3)GlcNAc
# Summary of the method: as §1
# [7] = target: Fuc(a1-2)[GalNAc(b1-3)]Gal
# Summary of the method: as §1
# Gal(a1-3)Gal(b1-3)GlcNAc = target: Gal(a1-3)Gal(b1-3)GlcNAc
# Summary of the method: as §1
# [8] = target: Gal(a1-3)Gal(b1-3)GlcNAc(b1-3)GalNAc
# Summary of the method: as §1
# [9] = target: Gal(a1-3)Gal(b1-4)GlcNAc(b1-3)GalNAc
# Summary of the method: as §1
# [10] = target: Gal(a1-4)Gal(b1-4)GlcNAc(b1-3)Gal(b1-4)Glc
# Summary of the method: as §1
# [11] = target: Gal(b1-3)GlcNAc(a1-3)Gal(b1-4)GlcNAc
# Summary of the method: as §1
# [12] = target: Gal(b1-3)GlcNAc(b1-2)Man(a1-3)[Gal(b1-3)GlcNAc(b1-2)Man(a1-6)]Man(b1-4)GlcNAc(b1-4)GlcNAc
# Summary of the method: as §1
# [13] = target: Gal(b1-3)GlcNAc(b1-2)Man(a1-3)[Gal(b1-3)GlcNAc(b1-2)Man(a1-6)]Man(b1-4)GlcNAc(b1-4)[Fuc(a1-6)]GlcNAc
# Summary of the method: as §1
# [14] = target: Gal(b1-3)GlcNAc(b1-2)Man(a1-3)[GlcNAc(b1-4)][Gal(b1-3)GlcNAc(b1-2)Man(a1-6)]Man(b1-4)GlcNAc(b1-4)GlcNAc
# Summary of the method: as §1
# [15] = target: Gal(b1-3)GlcNAc(b1-2)[Gal(b1-3)GlcNAc(b1-6)]Man(a1-6)[Gal(b1-3)GlcNAc(b1-2)Man(a1-3)]Man(b1-4)GlcNAc(b1-4)GlcNAc
# Summary of the method: as §1
# [16] = target: Gal(b1-3)GlcNAc(b1-6)[Gal(b1-3)]GalNAc
# Summary of the method: as §1
# [17] = target: Gal(b1-4)GlcNAc(b1-2)[Gal(b1-4)GlcNAc(b1-4)]Man(a1-3)[Gal(b1-4)GlcNAc(b1-2)Man(a1-6)]Man(b1-4)GlcNAc(b1-4)GlcNAc
# Summary of the method: as §1
# [18] = target: Gal(b1-4)GlcNAc(b1-2)[Gal(b1-4)GlcNAc(b1-6)]Man(a1-6)[GlcNAc(b1-4)][Gal(b1-4)GlcNAc(b1-2)Man(a1-3)]Man(b1-4)GlcNAc(b1-4)GlcNAc
# Summary of the method: as §1
# [19] = target: Gal(b1-4)GlcNAc(b1-3)Gal(b1-4)GlcNAc
# Summary of the method: as §1
# [20] = target: Gal(b1-4)GlcNAc(b1-3)Gal(b1-4)GlcNAc(b1-2)Man(a1-3)[Gal(b1-4)GlcNAc(b1-3)Gal(b1-4)GlcNAc(b1-2)Man(a1-6)]Man(b1-4)GlcNAc(b1-4)GlcNAc
# Summary of the method: as §1
# [21] = target: Gal(b1-4)GlcNAc(b1-3)Gal(b1-4)GlcNAc(b1-2)[Gal(b1-4)GlcNAc(b1-3)Gal(b1-4)GlcNAc(b1-6)]Man(a1-6)[Gal(b1-4)GlcNAc(b1-3)Gal(b1-4)GlcNAc(b1-2)Man(a1-3)]Man(b1-4)GlcNAc(b1-4)GlcNAc
# Summary of the method: as §1
# [22] = target: Gal(b1-4)GlcNAc(b1-3)Gal(b1-4)GlcNAc(b1-3)Gal(b1-4)GlcNAc(b1-2)Man(a1-3)[Gal(b1-4)GlcNAc(b1-3)Gal(b1-4)GlcNAc(b1-3)Gal(b1-4)GlcNAc(b1-2)Man(a1-6)]Man(b1-4)GlcNAc(b1-4)[Fuc(a1-6)]GlcNAc
# Summary of the method: as §1
# [23] = target: Gal3S(b1-3)[Fuc(a1-4)]GlcNAc
# Summary of the method: as §1
# Gal3S(b1-4)Glc = target: Gal3S(b1-4)Glc
# Summary of the method: as §1
# GalNAc(b1-4)GlcNAc6S = target: GalNAc(b1-4)GlcNAc6S
# Summary of the method: as §1
# [24] = target: GlcA3S(b1-3)Gal(b1-4)GlcNAc(b1-3)Gal(b1-4)Glc
# Summary of the method: as §1
# [25] = target: GlcNAc(a1-4)Gal(b1-4)GlcNAc(b1-3)Gal(b1-4)GlcNAc(b1-3)Gal(b1-4)GlcNAc
# Summary of the method: as §1
# [26] = target: GlcNAc(b1-3)Gal(b1-3)GalNAc
# Summary of the method: as §1
# [27] = target: GlcNAc(b1-3)Gal(b1-4)GlcNAc(b1-3)Gal(b1-4)GlcNAc(b1-2)Man(a1-3)[GlcNAc(b1-3)Gal(b1-4)GlcNAc(b1-3)Gal(b1-4)GlcNAc(b1-2)Man(a1-6)]Man(b1-4)GlcNAc(b1-4)GlcNAc
# Summary of the method: as §1
# [28] = target: GlcNAc(b1-3)Gal(b1-4)GlcNAc(b1-3)Gal(b1-4)GlcNAc(b1-3)Gal(b1-4)GlcNAc(b1-2)Man(a1-3)[GlcNAc(b1-3)Gal(b1-4)GlcNAc(b1-3)Gal(b1-4)GlcNAc(b1-3)Gal(b1-4)GlcNAc(b1-2)Man(a1-6)]Man(b1-4)GlcNAc(b1-4)[Fuc(a1-6)]GlcNAc
# Summary of the method: as §1
# [29] = target: GlcNAc(b1-6)Gal(b1-4)GlcNAc
# Summary of the method: as §1
# Kdn(a2-3)Gal(b1-4)Glc = target: Kdn(a2-3)Gal(b1-4)Glc
# Summary of the method: as §1
# [30] = target: Man(a1-2)Man(a1-3)[Man(a1-2)Man(a1-6)]Man
# Summary of the method: as §1
# [31] = target: Man(a1-2)Man(a1-3)[Man(a1-2)Man(a1-6)]Man(a1-6)[Man(a1-2)Man(a1-2)Man(a1-3)]Man
# Summary of the method: as §1
# [32] = target: Man(a1-2)Man(a1-6)[Man(a1-3)]Man(a1-6)[Man(a1-2)Man(a1-2)Man(a1-3)]Man(b1-4)GlcNAc(b1-4)GlcNAc
# Summary of the method: as §1
# Man(a1-6)Man = target: Man(a1-6)Man
# Summary of the method: as §1
# Neu5Ac(a2-3)Gal(b1-4)Glc = target: Neu5Ac(a2-3)Gal(b1-4)Glc
# Summary of the method: as §1
# [33] = target: Neu5Ac(a2-3)Gal(b1-4)[Fuc(a1-3)]GlcNAc6S
# Summary of the method: as §1
# [34] = target: Neu5Ac(a2-6)Gal(b1-3)GlcNAc(b1-3)[Gal(b1-4)GlcNAc(b1-6)]Gal(b1-4)Glc
# Summary of the method: as §1
# [35] = target: Neu5Ac(a2-6)Gal(b1-4)GlcNAc(b1-3)Gal(b1-4)GlcNAc(b1-3)Gal(b1-4)GlcNAc(b1-2)Man(a1-3)[Neu5Ac(a2-6)Gal(b1-4)GlcNAc(b1-3)Gal(b1-4)GlcNAc(b1-3)Gal(b1-4)GlcNAc(b1-2)Man(a1-6)]GalNAc
# Summary of the method: as §1
# [36] = target: Neu5Ac(a2-8)Neu5Ac(a2-3)Gal(b1-4)Glc
# Summary of the method: as §1
# [37] = target: Neu5Ac(a2-8)Neu5Gc(a2-3)Gal(b1-4)GlcNAc
# Summary of the method: as §1
# [38] = target: Neu5Ac9Ac(a2-3)Gal(b1-4)GlcNAc
# Summary of the method: as §1
# [39] = target: Neu5Gc(a2-3)Gal(b1-4)GlcNAc
# Summary of the method: as §1
binder,measurement,setting,value
Si Bti9 1b-HA (Solanum lycopersicum) (protein) MFESRPRSVLSLGVFVILVYLSSVPLPVNSQCNRGCDLALASFYVWRGSNLTLISEMFSTSIADIVSYNNRDNIPNQDSVIAGTRINIPFRCDCLNDGEVLGHAFPYRVKSGDTYDLVARNYSDLTTAQWMMKFNSYPENNIPNTVNLSVVVNCSCGNSDVSKDFGLFVTYPVRAEDNLTSVASAANVSEDIIRRYNPAAVSILDIGQGIIYIPGRDRNGNFPPLPTSTDGLSGGAKAPLFFNPAFLYKVVELKLAGRSRTSGYPYDVPDYAGYPYDVPDYALEVLFQ,glycan array binding signal (z-score),Fuc(a1-2)Gal,-0.051
same,glycan array binding signal (z-score),[1],0.182
same,glycan array binding signal (z-score),[2],-0.271
same,glycan array binding signal (z-score),[3],-0.035
same,glycan array binding signal (z-score),Fuc(a1-2)Gal6S(b1-4)Glc,-0.028
same,glycan array binding signal (z-score),[4],2.04
same,glycan array binding signal (z-score),[5],-0.349
same,glycan array binding signal (z-score),[6],-0.146
same,glycan array binding signal (z-score),[7],-0.405
same,glycan array binding signal (z-score),Gal(a1-3)Gal(b1-3)GlcNAc,9.57
same,glycan array binding signal (z-score),[8],0.207
same,glycan array binding signal (z-score),[9],-0.182
same,glycan array binding signal (z-score),[10],-0.274
same,glycan array binding signal (z-score),[11],-0.16
same,glycan array binding signal (z-score),[12],3.24
same,glycan array binding signal (z-score),[13],1.03
same,glycan array binding signal (z-score),[14],3.72
same,glycan array binding signal (z-score),[15],2.51
same,glycan array binding signal (z-score),[16],-0.205
same,glycan array binding signal (z-score),[17],-0.324
same,glycan array binding signal (z-score),[18],-0.363
same,glycan array binding signal (z-score),[19],-0.346
same,glycan array binding signal (z-score),[20],3.44
same,glycan array binding signal (z-score),[21],2.69
same,glycan array binding signal (z-score),[22],0.042
same,glycan array binding signal (z-score),[23],-0.237
same,glycan array binding signal (z-score),Gal3S(b1-4)Glc,2.57
same,glycan array binding signal (z-score),GalNAc(b1-4)GlcNAc6S,-0.204
same,glycan array binding signal (z-score),[24],-0.157
same,glycan array binding signal (z-score),[25],-0.231
same,glycan array binding signal (z-score),[26],-0.271
same,glycan array binding signal (z-score),[27],2.7
same,glycan array binding signal (z-score),[28],0.086
same,glycan array binding signal (z-score),[29],-0.32
same,glycan array binding signal (z-score),Kdn(a2-3)Gal(b1-4)Glc,-0.287
same,glycan array binding signal (z-score),[30],-0.589
same,glycan array binding signal (z-score),[31],-0.638
same,glycan array binding signal (z-score),[32],-0.201
same,glycan array binding signal (z-score),Man(a1-6)Man,7.42
same,glycan array binding signal (z-score),Neu5Ac(a2-3)Gal(b1-4)Glc,0.009
same,glycan array binding signal (z-score),[33],-0.438
same,glycan array binding signal (z-score),[34],-0.236
same,glycan array binding signal (z-score),[35],2.19
same,glycan array binding signal (z-score),[36],0.02
same,glycan array binding signal (z-score),[37],-0.539
same,glycan array binding signal (z-score),[38],-0.425
same,glycan array binding signal (z-score),[39],-0.219
